Experimental data published in PubChem BioAssay (Tox21).
A number with no mark means an inactive call. Results filed as inconclusive are left out. A call without a number means that no potency is given here. The source made the active and inactive calls. Unless noted, the call rests on the fitted dose curve; in most records, active means well fitted curve in the direction sought with a large enough effect in the repeat runs; inconclusive means weak or mixed curves; inactive means no such curve, though single readings can be large; an effect the other way counts as inactive or inconclusive.

How the values were obtained:
[1] = molecular target: Nuclear receptor subfamily 1 group I member 3 (Homo sapiens) (UniProt Q14994); assay: qHTS assay to identify small molecule antagonists of the constitutive androstane receptor (CAR) signaling pathway (AID 1224838); further: nearly all actives have a fitted effect of over 40% in size; further: potency means the concentration at half of the fitted maximal effect
Method in brief: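 Cell line: HepG2 double-stable for hCAR and CYP2B6-2.2kb reporter. Agonist: CITCO, 50 nM final. Compounds: 15 concentrations, 24 h, 37 C. Detection: ONE-Glo luminescence.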

[2] = molecular target: Nuclear receptor subfamily 1 group I member 3 (Homo sapiens) (UniProt Q14994); assay: qHTS assay to identify small molecule agonists of the constitutive androstane receptor (CAR) signaling pathway (AID 1224839); further: nearly all actives have a fitted effect of over 15% in size; further: potency means the concentration at half of the fitted maximal effect;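 on activation: HepG2 cells stably carrying human CAR and a CYP2B6 luciferase reporter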
Method in brief: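 HepG2 cells stably expressing hCAR and a CYP2B6-2.2kb luciferase reporter were treated with compounds at 15 concentrations plus 0.75 uM PK11195 (final) for 24 h at 37 C; luminescence was read after ONE-Glo addition.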

[3] = molecular target: Thyrotropin receptor (Homo sapiens) (UniProt P16473); assay: qHTS assay to identify small molecule agonists of the thyroid stimulating hormone receptor (TSHR) signaling pathway (AID 1224843; calls by dose curve; further: nearly all actives have a fitted effect of over 45% in size; further: potency means the concentration at half of the fitted maximal effect)
Method in brief: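 TSHR-HEK293 cells in agonist mode, 30 min room-temperature step, then cAMP measured by competitive HTRF (cAMP-d2 with anti-cAMP cryptate) after 1 h at room temperature. Tested at 15 concentrations in triplicate.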

[4] = qHTS assay to identify small molecule agonists of H2AX (AID 1224845; active means well fitted activation curve with a large enough effect in the signal ratio in the repeat runs, not every such curve was filed as active; the % refers to the signal ratio)
Method in brief: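 Wild-type CHO-K1 cells, plated overnight, exposed 3hr at 37C to 15 concentrations (0.76% DMSO final). Lysed, then HTRF anti-pH2AX (S139) cryptate and anti-H2AX-d2 antibodies, 24 hr room temperature; 665/620 nm emission read.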

[5] = qHTS assay to identify small molecule agonists of H2AX - cell viability counter screen (AID 1224847; calls by dose curve; further: nearly all actives have a fitted effect of over 30% in size; further: potency means the concentration at half of the fitted maximal effect)
Method in brief: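 Wild-type CHO-K1 cells (10% FBS medium) were plated overnight at 37C, exposed to compounds at 15 concentrations for 3 hr at 37C (0.76% DMSO final), and viability was read as CellTiter-Glo luminescence after 30 min at room temperature.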

[6] = qHTS RealTime-Glo MT Cell Viability Assay in HepG2 cells - 24 hour (AID 1224867); further: nearly all actives have a fitted effect of over 50% in size; further: potency means the concentration at half of the fitted maximal effect
Method in brief: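 Compound treatment began 5 h after plating HepG2 cells (600/well) with NanoLuc luciferase and prosubstrate. Plates stayed at 37 C for 40 h; luminescence was captured at six time points, 0 h through 40 h.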

[7] = qHTS RealTime-Glo MT Cell Viability Assay in HEK293 cells - 32 hour (AID 1224868); further: nearly all actives have a fitted effect of over 50% in size; further: potency means the concentration at half of the fitted maximal effect
Method in brief: (§1)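 Quantitative high-throughput screen of the Tox21 10K library in HEK293: cells and RealTime-Glo reagents plated together, compound added at 5 h, luminescence monitored through 40 h at 37 C.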

[8] = qHTS RealTime-Glo MT Cell Viability Assay in HepG2 cells - 40 hour (AID 1224870); further: nearly all actives have a fitted effect of over 50% in size; further: potency means the concentration at half of the fitted maximal effect
Method in brief: (§2)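 HepG2 cells (600/well) mixed with RealTime-Glo MT reagent, settled 5 h at 37 C/5% CO2 before compound addition. Nonlytic NanoLuc luminescence from viable-cell prosubstrate reduction read repeatedly during 40 h treatment at 37 C.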

[9] = A CellTox Green Cytotoxicity Assay to monitor cytotoxicity in HEK293 cells - 40 hour (AID 1224871); further: nearly all actives have a fitted effect of over 45% in size; further: potency means the concentration at half of the fitted maximal effect
Method in brief: (§3)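 Fluorescence intensity, read at 0, 8, 16, 24, 32 and 40 h of compound treatment, reflected dye binding to DNA of dead HEK293 cells; compounds (23 nL, DMSO) were added 5 h after plating cells with reagent.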

[10] = qHTS RealTime-Glo MT Cell Viability Assay in HEK293 cells - 16 hour (AID 1224872); further: nearly all actives have a fitted effect of over 50% in size; further: potency means the concentration at half of the fitted maximal effect
Method in brief: as §1

[11] = qHTS RealTime-Glo MT Cell Viability Assay in HepG2 cells - 8 hour (AID 1224873); further: nearly all actives have a fitted effect of over 55% in size
Method in brief: as §2

[12] = qHTS RealTime-Glo MT Cell Viability Assay in HEK293 cells - 40 hour (AID 1224874); details: RealTime-Glo luminescence; max response: hits give low values; further: nearly all actives have a fitted effect of over 50% in size; further: potency means the concentration at half of the fitted maximal effect
Method in brief: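 Viable HEK293 cells reduce a cell-permeant prosubstrate; the product diffuses out and is consumed by NanoLuc in the medium to give light. Compounds went in after a 5 h incubation and plates were read over the treatment course.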

[13] = qHTS assay to identify small molecule antagonists of the estrogen related receptor signaling pathway with the pleiotropic PPARgamma coactivator (PGC) from Tox21 10K library (AID 1224841; call rule not given here; further: potency means the concentration at half of the fitted maximal effect)
Method in brief: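 qHTS antagonist format: PGC/ERR cells, 2k/well, compound in DMSO by pin transfer after 6 h attachment, 18 h treatment at 37 C, One-Glo luminescence read at 30 min.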

[14] = qHTS assay to identify small molecule agonists of the estrogen related receptor signaling pathway with the pleiotropic PPARgamma coactivator (PGC) from Tox21 10K library (AID 1224842); further: nearly all actives have a fitted effect of over 15% in size; further: potency means the concentration at half of the fitted maximal effect
Method in brief: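 PGC/ERR reporter cell line, 2,000 cells per well, incubated 6 h at 37 C before 23 nL compound in DMSO was added. After 18 h at 37 C, One-Glo luminescence read following 30 min at room temperature.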

[15] = qHTS assay to identify small molecule agonists of the hypoxia (HIF-1) signaling pathway - cell viability counter screen (AID 1224844; calls by dose curve; further: nearly all actives have a fitted effect of over 50% in size; further: potency means the concentration at half of the fitted maximal effect)
Method in brief: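 Cells (HRE-bla ME-180, 2,000 per well) sat 5 hrs at 37C, got compound for 17 hrs, were read for CCF4-AM FRET, and were finally lysed with CellTiter-Glo for a 30 min room-temperature luminescence read.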

[16] = qHTS assay to identify small molecule antagonists of the estrogen related receptor (ERR) signaling pathway from Tox21 library (AID 1224848); further: nearly all actives have a fitted effect of over 50% in size; further: potency means the concentration at half of the fitted maximal effect
Method in brief: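 ERR reporter cell line (from NTP) seeded 2,000 cells/well, rested 6 h at 37 C/5% CO2, then pin-dosed with compounds in DMSO. After 18 h at 37 C, ONE-Glo added; luminescence read after 30 min at room temperature.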

[17] = qHTS assay to identify small molecule agonists of the estrogen related receptor (ERR) signaling pathway from Tox21 library (AID 1224849; calls by dose curve; further: nearly all actives have a fitted effect of over 15% in size); details: ERR reporter cell line, ONE-Glo luciferase, 18 h; at 92.4 µM (top of the series) unless noted
Method in brief: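 Screening used an NTP-provided ERR luciferase cell line. Compounds in DMSO were added 6 h after seeding and left 18 h at 37 C before a 30 min ONE-Glo step and luminescence reading.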

[18] = A CellTox Green Cytotoxicity Assay to monitor cytotoxicity in HEK293 cells - 0 hour (AID 1224869); further: nearly all actives have a fitted effect of over 50% in size
Method in brief: as §3

[19] = qHTS assay to identify small molecule agonists of the hypoxia (HIF-1) signaling pathway (AID 1224846; active means well fitted activation curve with a large enough effect in the signal ratio in the repeat runs, not every such curve was filed as active; the % refers to the signal ratio)
Method in brief: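 A low-serum medium (0.5% dialyzed FBS) holding 2,000 HRE-bla ME-180 cells per well is preincubated for 5 hrs, dosed with compounds by pintool, and kept a further 17 hrs at 37C, 5% CO2 before CCF4-AM FRET detection of beta-lactamase.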

Chain of Nuclear receptor subfamily 1 group I member 3 (Homo sapiens) (Q14994 whole entry, looked up): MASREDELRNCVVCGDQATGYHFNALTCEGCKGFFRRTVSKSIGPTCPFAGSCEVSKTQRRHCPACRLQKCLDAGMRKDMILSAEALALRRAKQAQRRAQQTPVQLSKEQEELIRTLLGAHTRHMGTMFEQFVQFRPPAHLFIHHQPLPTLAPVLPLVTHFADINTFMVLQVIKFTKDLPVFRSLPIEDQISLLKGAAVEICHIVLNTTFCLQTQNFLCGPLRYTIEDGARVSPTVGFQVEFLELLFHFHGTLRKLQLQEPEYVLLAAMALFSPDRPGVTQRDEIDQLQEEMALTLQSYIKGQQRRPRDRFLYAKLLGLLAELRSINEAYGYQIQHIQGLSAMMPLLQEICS
Chain of Thyrotropin receptor (Homo sapiens) (P16473 whole entry, looked up): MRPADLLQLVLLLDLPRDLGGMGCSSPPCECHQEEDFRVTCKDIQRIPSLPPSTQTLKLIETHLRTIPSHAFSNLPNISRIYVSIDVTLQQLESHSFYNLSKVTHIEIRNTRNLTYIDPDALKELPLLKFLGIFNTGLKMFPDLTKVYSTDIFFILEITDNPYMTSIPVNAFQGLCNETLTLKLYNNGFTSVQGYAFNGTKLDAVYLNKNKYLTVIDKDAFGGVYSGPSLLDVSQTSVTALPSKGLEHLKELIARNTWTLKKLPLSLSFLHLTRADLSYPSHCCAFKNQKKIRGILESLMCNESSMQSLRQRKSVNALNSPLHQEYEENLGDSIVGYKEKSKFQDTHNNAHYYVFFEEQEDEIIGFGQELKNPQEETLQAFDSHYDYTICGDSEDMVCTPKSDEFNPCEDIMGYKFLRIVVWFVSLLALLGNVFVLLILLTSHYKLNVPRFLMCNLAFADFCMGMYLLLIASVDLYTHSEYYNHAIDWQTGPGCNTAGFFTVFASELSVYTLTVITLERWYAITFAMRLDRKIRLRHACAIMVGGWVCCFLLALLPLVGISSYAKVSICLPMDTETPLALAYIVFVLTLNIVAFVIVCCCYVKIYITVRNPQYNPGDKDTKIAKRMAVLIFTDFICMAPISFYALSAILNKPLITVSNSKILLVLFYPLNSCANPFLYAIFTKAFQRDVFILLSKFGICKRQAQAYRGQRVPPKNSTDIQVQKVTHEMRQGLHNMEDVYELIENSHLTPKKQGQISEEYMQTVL

Row | Compound | Potency [1] | Potency [2] | Potency [3] | Potency [4] | Potency [5] | Potency [6] | Potency [7] | Potency [8] | Potency [9] | Potency [10] | Potency [11] | max response [12] [%] | Potency [13] | Potency [14] | Potency [15] | Potency [16] | activity change, positive = activation [17] | Potency [18] | Potency [12] | Potency [19]
1 | CCCCCCCCCCCC(=O)Cl | inactive | inactive | inactive | inactive | inactive | inactive | inactive | inactive | inactive | inactive | inactive | 0.0053 | – | – | – | – | – | – | – | –
2 | CCCOC(=O)c1ccc(O)cc1 | inactive | 54.5 µM (active) | inactive | inactive | inactive | inactive | – | inactive | inactive | 49 µM (active) | inactive | – | inactive | 10.9 µM (active) | inactive | inactive | 17.7% (active) | – | – | –
3 | CN(C[C@@H](CC[N+]12CCC(C3CCCCC3)(CC1)CC2)c1ccc(Cl)c(Cl)c1)C(=O)c1cc(C(F)(F)F)cc(C(F)(F)F)c1 | 54.5 µM (active) | inactive | – | inactive | 50.5 µM (active) | 21.9 µM (active) | 2.19 µM (active) | 21.9 µM (active) | 27.5 µM (active) | 3.09 µM (active) | – | – | inactive | – | 19.5 µM (active) | 27.3 µM (active) | -78.4% | inactive | 2.19 µM (active) | –
4 | O[Si](c1ccccc1)(c1ccccc1)c1ccccc1 | inactive | 30.6 µM (active) | 48.6 µM (active) | inactive | 101 µM (active) | – | 38.9 µM (active) | inactive | inactive | – | inactive | – | 68.6 µM (active) | inactive | inactive | – | -39.7% | inactive | 38.9 µM (active) | inactive
5 | c1ccc2c(c1)-c1ccc3ccc4cccc5cc-2c1c3c45 | inactive | 11.9 µM (active) | inactive | inactive | inactive | – | inactive | inactive | – | inactive | inactive | 8.42 | – | – | inactive | – | – | – | – | –
6 | Nc1cccnc1N | inactive | inactive | inactive | – | inactive | inactive | – | inactive | inactive | – | inactive | – | – | – | inactive | – | – | inactive | – | inactive
7 | CCCCCCCCCCCCCCCCCCNC(=O)OC1CCN(C(=O)OC[C@H](COC(=O)N(Cc2cccc[n+]2CC)C(=O)c2ccccc2OC)OC)CC1 | inactive | inactive | – | inactive | – | – | 9.52 µM (active) | – | – | 21.3 µM (active) | – | – | 11.9 µM (active) | inactive | – | 10.6 µM (active) | -55.2% [at 42.5 µM] | inactive | 9.52 µM (active) | –
